Laboratory results published in PubChem BioAssay AID2551 (National Center for Advancing Translational Sciences (NCATS), 2010).
Among all 310,000 compounds or so, about 17,000 (5.5%) were called active. Another 11% or so got no clear call; they are omitted. The call rests on the fitted dose curve; in most records, active means well fitted inhibition curve with a large enough effect; inconclusive means small, poorly fitted or top-dose-only effect, or effect the other way; inactive means no such curve, though single readings can be large or run the other way. Only a selection was taken, and actives are over-represented in it overall.

These compounds were tested against Nuclear receptor ROR-gamma (Mus musculus) (UniProt P51450) (assay: qHTS for inhibitors of ROR gamma transcriptional activity). Settings: Drosophila S2 Gal4-RORgamma UAS-luciferase reporter, 20 h; series mostly up to 53.6 µM; activity change, negative = inhibition: at the top concentration.
Description: NIH Molecular Libraries Probe Production Network [MLPCN] NIH Chemical Genomics Center [NCGC] MLPCN Grant: R03 DA026211-01 Assay Provider: Dan Littman, New York University Assay Overview: The retinoic acid-related orphan receptor (ROR) gamma is a transcription factor that has a central role in the differentiation of Th17 cells, a subset of T helper cells that secrete the inflammatory cytokines IL-17, IL-17F, and IL-22. Th17 cells have been implicated in graft versus host disease, autoimmune disease and asthma. ROR gamma is induced in naive T helper cells in the presence of TGF-beta combined with IL-6, IL-21, or IL-23, and thereafter directs the expression of the Th17 lineage cytokines. To study the mechanism of action of ROR gamma, an insect cell-based assay was screened. This Drosophila Schneider cell line was stably transfected with two vectors: a gene expressing a fusion of the Gal4 DNA binding domain and ROR gamma transactivation domain under the control of the metallothionine promoter and a Photinus luciferase reporter regulated by the Gal4 binding site enhancer, UAS. […] Small molecule inhibitors of ROR gamma activity are detected by a decrease in luciferase reporter activity.
Assay Protocol Summary: For screening, 600 cells in 4 uL/well were dispensed into white solid 1536-well plates (Grenier) using a solenoid-based dispenser. Following transfer of 23 nL compound or DMSO vehicle by a pin tool, the plates were incubated 1 hr at ambient temperature, and 1 uL/well copper sulfate (700 uM final concentration) was added. The plates were centrifuged 15 s at 1000 RPM and incubated 20 hr at ambient temperature. After addition of 1.5 uL Photinus luciferase detection reagent, the plates were incubated 10 min at ambient temperature and then read by an ViewLux (Perkin Elmer) to detect luminescence. Keywords: NIH Roadmap, MLPCN, MLI, MLSMR, qHTS, NCGC, qHTS, nuclear hormone receptor, retinoic acid-related orphan receptor, ROR gamma
Further: nearly all actives have a fitted effect of over 60% in size.
On the % scale 0 is the no-effect control and ±100 the full control effect; potency means the concentration at half of the fitted maximal effect.

Nuclear receptor ROR-gamma (Mus musculus), sequence (P51450 whole entry, looked up, the tested form may be a part): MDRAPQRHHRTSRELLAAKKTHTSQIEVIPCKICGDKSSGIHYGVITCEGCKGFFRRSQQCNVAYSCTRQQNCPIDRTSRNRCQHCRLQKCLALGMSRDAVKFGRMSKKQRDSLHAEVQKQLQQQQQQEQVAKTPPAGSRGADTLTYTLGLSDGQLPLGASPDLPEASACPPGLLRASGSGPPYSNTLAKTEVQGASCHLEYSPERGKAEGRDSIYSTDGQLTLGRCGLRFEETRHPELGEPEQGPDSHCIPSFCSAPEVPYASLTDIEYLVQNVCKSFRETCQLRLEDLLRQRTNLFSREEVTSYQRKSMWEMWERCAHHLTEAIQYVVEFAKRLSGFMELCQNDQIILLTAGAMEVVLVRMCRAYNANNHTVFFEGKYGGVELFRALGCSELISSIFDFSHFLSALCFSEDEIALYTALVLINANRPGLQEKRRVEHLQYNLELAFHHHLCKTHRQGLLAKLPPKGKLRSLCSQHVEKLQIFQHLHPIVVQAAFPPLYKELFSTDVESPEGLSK

Q: For CC(=C1C(=O)c2ccccc2C1=O)N1CCN(CCN=Cc2c(O)n(C)c(=O)n(C)c2=O)CC1, which Potency is on record?
A: 7.08 µM (active)

Q: Which activity change, negative = inhibition does the source give for CCCCn1c(=O)c(C(=O)Nc2ccccc2Cl)c(O)c2ccccc21 here?
A: 1.37% [at 1.91 µM] (inactive)

Q: Clc1ccccc1 was tested. Which “activity change, negative = inhibition” value did it give?
A: 2.46% (inactive)

Q: CC(=O)[O][Sn]([c]1ccccc1)([c]1ccccc1)[c]1ccccc1 was tested. Which Potency did it give?
A: 0.891 µM (active)

Q: With CCCCC/C=C\C/C=C\C/C=C\C=C\[C@H](CCCC(=O)O)OO as the compound, how does the “activity change, negative = inhibition” value read?
A: -25.9% (inactive)

Q: For CCCCCn1c(=O)c(C(=O)Nc2c(C)n(C)n(-c3ccccc3)c2=O)c(O)c2ccccc21, which “activity change, negative = inhibition” value is on record?
A: 11.8% (inactive)

Q: Cn1c(O)c(C=NCCN2CCNCC2)c(=O)n(C)c1=O was tested. Which “activity change, negative = inhibition” value did it give?
A: 21% (inactive)

Q: How did the Potency turn out when CC[C@H]1CN2CCc3cc(OC)c(OC)cc3[C@@H]2C[C@@H]1C[C@H]1NCCc2cc(OC)c(OC)cc21 was run?
A: 1.26 µM (active)

Q: CCCCC(=O)N/N=C/c1c(O)n(-c2ccccc2)c(=O)[nH]c1=O was tested. Which “activity change, negative = inhibition” value did it give?
A: -21.3% (inactive)

Q: Which “activity change, negative = inhibition” value does the source give for CC(C)(c1ccccc1)c1ccc(O)cc1 here?
A: 2.59% (inactive)

Q: With CNCC[C@H](Oc1ccc(C(F)(F)F)cc1)c1ccccc1 as the compound, how does the activity change, negative = inhibition read?
A: 23.7% [at 16.9 µM] (inactive)

Q: Which “activity change, negative = inhibition” value does the source give for c1ccc2c(c1)[I+]c1ccccc1-2 here?
A: -83.8% (inactive)

Q: For CCCCC/C=C\C/C=C\C/C=C\C/C=C\CCCCCC(=O)NCCO, which Potency is on record?
A: inactive

Q: CC(C)(C)c1ccc(CN2C(=O)CN=C(c3ccccc3)c3ccccc32)cc1 was tested. Which “activity change, negative = inhibition” value did it give?
A: 24.6% (inactive)

Q: CC(=O)c1c(O)c(C)c(O)c(Cc2c(O)c3c(c(C(=O)/C=C/c4ccccc4)c2O)OC(C)(C)C=C3)c1O was tested. Which “activity change, negative = inhibition” value did it give?
A: 15.8% (inactive)

Q: With CCC(C)C(=O)O[C@@H]1C[C@@]2(C)C(c3ccoc3)OC(=O)CC23OC2(C)O[C@@]14[C@@]1(C)C(CC(=O)OC)C5(C)CC1(O)C(O)(C5OC(=O)C1(C)OC1C)C(OC(C)=O)[C@@]34O2 (stereo not given in full) as the compound, how does the “activity change, negative = inhibition” value read?
A: 40.2% (inactive)

Q: Which “activity change, negative = inhibition” value does the source give for CCN(CC)c1nc(C)cc(OP(=S)(OC)OC)n1 here?
A: 11.2% (inactive)

Q: How did the Potency turn out when Fc1ccc(C(OCCN2CCN(C/C=C\c3ccccc3)CC2)c2ccc(F)cc2)cc1 was run?
A: 14.1 µM (active)

Q: Which “activity change, negative = inhibition” value does the source give for C[C@@]12CCC3C(CC[C@@H]4CC(O)CC[C@@]34C)C1CCC2O (stereo not given in full) here?
A: -4.73% (inactive)

Q: With C=CC#N as the compound, how does the “activity change, negative = inhibition” value read?
A: 3.71% (inactive)

Q: Which “activity change, negative = inhibition” value does the source give for O=[N+]([O-])c1ccc(Cl)c(Cl)c1 here?
A: 7.3% (inactive)

Q: For COc1cc2c(cc1OC)[C@@H]1C(=O)c3ccc(O)c(CC=C(C)C)c3OC1CO2 (stereo not given in full), which “activity change, negative = inhibition” value is on record?
A: 11.8% (inactive)

Q: Which “activity change, negative = inhibition” value does the source give for COC(=O)c1ccc2[se]c(CC3CCCCC3)c(I)c2c1 here?
A: 14.9% (inactive)

Q: Cc1ncc(CC(=O)n2cc(C(=O)c3cc(Cl)ccc3O)cn2)s1 was tested. Which Potency did it give?
A: 7.94 µM (active)

Q: O=P1(Oc2ccccc2)CC(O)C(O)C(COCc2ccccc2)O1 (stereo not given) was tested. Which “activity change, negative = inhibition” value did it give?
A: -1.94% (inactive)

Q: Which activity change, negative = inhibition does the source give for NC[C@H](O)c1ccc(O)cc1 here?
A: 3.67% [at 16.9 µM] (inactive)

Q: Which “activity change, negative = inhibition” value does the source give for CC(C)(O)c1[se]c2ccccc2c1I here?
A: -2.25% (inactive)

Q: Which “activity change, negative = inhibition” value does the source give for c1csc(CN2CC3(CCNCC3)C2)n1 here?
A: -0.669% (inactive)

Q: For O=c1[nH]c(=S)n(C2CC2)c(O)c1/C=N/N1CCOCC1, which “activity change, negative = inhibition” value is on record?
A: -6.79% (inactive)

Q: For CCCCC(=O)N/N=C/c1c(O)n(CC)c(=S)n(CC)c1=O, which Potency is on record?
A: 2 µM (active)

Q: With CCCCC(=O)N/N=C/c1c(O)n(CCC2=CCCCC2)c(=O)[nH]c1=O as the compound, how does the “activity change, negative = inhibition” value read?
A: -37.8% (inactive)

Q: For CC/C(=N\NC(=O)c1ccccc1O)c1c(O)n(Cc2ccccc2)c(=O)[nH]c1=O, which Potency is on record?
A: 12.6 µM (active)

Q: O=c1[nH]c(=O)n(Cc2ccccc2)c(O)c1/C=N/Nc1c(F)c(F)c(F)c(F)c1F was tested. Which “activity change, negative = inhibition” value did it give?
A: -1.88% (inactive)

Q: For CCN1C[C@@]2(COC)CC[C@H](OC)[C@]34[C@@H]1[C@]1(OCO[C@@]15C[C@@H](OC)C1C[C@H]3[C@H]5[C@@H]1OC)[C@H](O)[C@@H]24, which “activity change, negative = inhibition” value is on record?
A: 1.1% [at 16.9 µM] (inactive)

Q: CN1C2CC3CC1C(O3)C2O (stereo not given) was tested. Which “activity change, negative = inhibition” value did it give?
A: 6.14% (inactive)

Q: With ClCCBr as the compound, how does the “activity change, negative = inhibition” value read?
A: 14.1% (inactive)

Q: C[C@H]1C/C=C/[C@@H]2[C@@H]3O[C@]3(C)[C@@H](C)[C@H]3[C@H](Cc4ccccc4)NC(=O)[C@]32OC(=O)O/C=C/[C@](C)(O)C1=O was tested. Which “activity change, negative = inhibition” value did it give?
A: -36% (inactive)

Q: For CC[C@]1(O)C(=O)OCc2c1cc1n(c2=O)Cc2cc3ccccc3nc2-1, which “activity change, negative = inhibition” value is on record?
A: -21.8% (inactive)

Q: For O=C1CCc2cccc3c2N1CC3, which “activity change, negative = inhibition” value is on record?
A: -10.2% (inactive)

Q: CCN1C[C@]2(C)CC[C@H](O)[C@@]34[C@@H]5CC6[C@@H](OC)C[C@@](O)([C@@H]5[C@@H]6O)[C@H](C[C@@H]23)[C@H]14 was tested. Which “activity change, negative = inhibition” value did it give?
A: 23.8% [at 16.9 µM] (inactive)

Q: Which “activity change, negative = inhibition” value does the source give for CCC(=NCCc1ccccc1)c1c(O)n(C2CCCCC2)c(=O)[nH]c1=O here?
A: -28.4% (inactive)

Q: Which “activity change, negative = inhibition” value does the source give for Cc1ccc(-n2c(O)c(C=NCC3CCCO3)c(=O)[nH]c2=O)c(C)c1 (stereo not given) here?
A: 1.05% (inactive)

Q: With ClC(Cl)=C(Cl)C(Cl)=C(Cl)Cl as the compound, how does the “activity change, negative = inhibition” value read?
A: 11.4% (inactive)

Q: Which Potency does the source give for Cc1cc(C)cc(NC(=S)NC2CC3CCCC(C2)N3Cc2cccs2)c1 (stereo not given) here?
A: 8.91 µM (active)

Q: N[C@H](C(=O)O)c1cc(=O)[nH]o1 was tested. Which “activity change, negative = inhibition” value did it give?
A: -0.853% (inactive)

Q: With CCCCC#N as the compound, how does the “activity change, negative = inhibition” value read?
A: 1.58% (inactive)

Q: For CCNC[C@H](O)c1cccc(O)c1, which activity change, negative = inhibition is on record?
A: -12.3% [at 2.98 µM] (inactive)

Q: How did the “activity change, negative = inhibition” value turn out when CCOc1ccc(-c2cc(C)[n+](CCN(CC)CC)c(-c3ccc(OCC)cc3)c2)cc1 was run?
A: -64.7% (inactive)

Q: How did the “activity change, negative = inhibition” value turn out when CC[N+]1(CCOC(=O)C(O)(c2ccccc2)c2ccccc2)CCCCC1 was run?
A: 39.3% (inactive)

Q: For CO[C@H]1[C@@H](O)[C@@H](C)O[C@H](O[C@H]2[C@H](Oc3cccc4c(O)c5c(=O)oc6ccc(C)c7c(=O)oc(c34)c5c67)O[C@H](C)[C@H](O)[C@@H]2O)[C@@H]1O, which Potency is on record?
A: 11.2 µM (active)
